Experimental data published in PubChem BioAssay (Tox21).
Records with an inconclusive call do not appear. Calls of active or inactive are those of the source. Unless noted, calls come from the whole dose curve; as a rule, active = well fitted curve in the direction sought with a large enough effect in the repeat runs; inconclusive = weak or mixed curves; inactive = no such curve, though single readings can be large; an effect the other way counts as inactive or inconclusive.

Tests used:
[1] = qHTS assay for small molecules that induce genotoxicity in human embryonic kidney cells expressing luciferase-tagged ATAD5 (AID 651632); note: nearly all actives have a fitted effect of over 15% in size
Outline: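 HEK293T cells carrying luciferase-tagged ATAD5 were given compound or DMSO vehicle and incubated 16 hr at 37C, 5% CO2. Luciferase activity was read after 30 min at room temperature with Amplite; a rise signals genotoxic stress.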

[2] = qHTS assay for small molecule agonists of the p53 signaling pathway - cell viability (AID 651633; calls by dose curve;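 note: p53RE-bla HCT reporter cells with a stable beta-lactamase p53 reporter; series mostly up to about 83 µM; nearly all actives have a fitted effect of over 30% in size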)
Outline: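 Viability counter-read: CellTiter-Glo luminescence (30 min, room temperature) in the same p53RE-bla plates. These plates had been exposed to compounds for 16 h at 37 C.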

[3] = qHTS assay for small molecules that induce genotoxicity in human embryonic kidney cells expressing luciferase-tagged ATAD5 - cell viability (AID 651634; calls by dose curve; note: nearly all actives have a fitted effect of over 25% in size)
Outline: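 HEK293T cells carrying luciferase-tagged ATAD5, 2,000 cells/well, exposed to compound for 15.5 hr at 37C. Viability read as live-cell protease activity by CellTiter-Fluor fluorescence after 30 min at 37C.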

[4] = qHTS assay for small molecule disruptors of the mitochondrial membrane potential - cell viability (AID 720634; calls by dose curve;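 note: human HepG2 liver cancer cells; series mostly up to about 83 µM; nearly all actives have a fitted effect of over 20% in size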)
Outline: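 HepG2 cells, 2,000 per well, attached overnight, then treated 1 hr at 37 C, 5% CO2. Viability read as ATP by CellTiter-Glo luminescence after 30 min at room temperature. Read in the same wells as the m-MPI membrane-potential dye assay.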

[5] = qHTS assay for small molecule disruptors of the mitochondrial membrane potential (AID 720635)
Outline: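 Mitochondrial membrane potential tracked with Mito-MPS dye, red aggregates (ex 540/em 590 nm) against green monomers (ex 490/em 535 nm). Compound treatment 1 hr at 37C, dye 30 min in HepG2.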

[6] = qHTS assay to test for compound auto fluorescence at 590 nm (red) in HepG2 cells (AID 720674)
Outline: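 Red autofluorescence (Ex/Em 540/590 nm, Rose Bengal sodium equivalents) was measured in HepG2 cells, 2,000 per well in MEM plus 10% FBS, plated overnight at 37 C. Readings were taken 1 hr after adding 23 nL compound or DMSO, at 37 C and 5% CO2.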

[7] = qHTS assay to test for compound auto fluorescence at 535 nm (green) in HepG2 cells (AID 720675)
[8] = qHTS assay to test for compound auto fluorescence at 460 nm (blue) in HEK293 cells (AID 720678)
Outline: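 Blue read-out at excitation 405 nm and emission 460 nm follows overnight compound exposure of HEK293 cells at 37C in 5% CO2. Activity is given as auto fluorescence equivalency to triamterene.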

[9] = qHTS assay to test for compound auto fluorescence at 590 nm (red) in HEK293 cells (AID 720679)
Outline: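 Red channel, Ex/Em 540/590nm; signal expressed as equivalency to Rose Bengal sodium. HEK293, 2,000 cells/well, 10% dialyzed FBS; 23 nL compound pinned after 4-5 hr attachment; overnight 37C/5% CO2 before reading.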

[10] = qHTS assay to test for compound auto fluorescence at 535 nm (green) in HEK293 cells (AID 720680)
[11] = qHTS assay to test for compound auto fluorescence at 460 nm (blue) in HEK293 cell free culture (AID 720681)
Outline: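 Blue fluorescence (Ex 405/Em 460 nm, triamterene-equivalent) was read immediately after pin transfer of compound or DMSO into medium (DMEM, 10% FBS) without cells.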

[12] = qHTS assay to test for compound auto fluorescence at 535 nm (green) in HEK293 cell free culture (AID 720682)
Outline: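 Intrinsic compound fluorescence is measured in culture medium containing 10% FBS, with excitation at 485 nm and detection at 535 nm, referenced to fluorescein.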

[13] = qHTS assay to test for compound auto fluorescence at 590 nm (red) in HEK293 cell free culture (AID 720683)
Outline: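 Red-channel autofluorescence of compounds in culture medium (DMEM, 10% FBS), no cells, measured at 540/590 nm. Rose Bengal sodium is the reference fluorophore for equivalence.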

[14] = qHTS assay to test for compound auto fluorescence at 460 nm (blue) in HepG2 cell free culture (AID 720685)
Outline: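 Compound (23 nL) or DMSO pinned into cell-free MEM with 10% FBS; blue fluorescence read at 405/460 nm excitation/emission, expressed as auto-fluorescence equivalency to triamterene.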

[15] = qHTS assay to test for compound auto fluorescence at 535 nm (green) in HepG2 cell free culture (AID 720686)
[16] = qHTS assay to test for compound auto fluorescence at 460 nm (blue) in HepG2 cells (AID 720687)
Outline: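 Blue-channel autofluorescence (Ex/Em 405/460 nm, triamterene-equivalent) was measured after 1 hr compound exposure at 37 C, 5% CO2. Cells were HepG2, plated overnight at 37 C in MEM plus 10% FBS.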

[17] = biological target: Glucocorticoid receptor (Homo sapiens) (UniProt P04150); test: qHTS assay to identify small molecule agonists of the glucocorticoid receptor (GR) signaling pathway (AID 720691; active = well fitted activation curve with a large enough effect in the signal ratio in the repeat runs, not every such curve was filed as active; the % refers to the signal ratio)
Glucocorticoid receptor (Homo sapiens), sequence (P04150 whole entry, looked up): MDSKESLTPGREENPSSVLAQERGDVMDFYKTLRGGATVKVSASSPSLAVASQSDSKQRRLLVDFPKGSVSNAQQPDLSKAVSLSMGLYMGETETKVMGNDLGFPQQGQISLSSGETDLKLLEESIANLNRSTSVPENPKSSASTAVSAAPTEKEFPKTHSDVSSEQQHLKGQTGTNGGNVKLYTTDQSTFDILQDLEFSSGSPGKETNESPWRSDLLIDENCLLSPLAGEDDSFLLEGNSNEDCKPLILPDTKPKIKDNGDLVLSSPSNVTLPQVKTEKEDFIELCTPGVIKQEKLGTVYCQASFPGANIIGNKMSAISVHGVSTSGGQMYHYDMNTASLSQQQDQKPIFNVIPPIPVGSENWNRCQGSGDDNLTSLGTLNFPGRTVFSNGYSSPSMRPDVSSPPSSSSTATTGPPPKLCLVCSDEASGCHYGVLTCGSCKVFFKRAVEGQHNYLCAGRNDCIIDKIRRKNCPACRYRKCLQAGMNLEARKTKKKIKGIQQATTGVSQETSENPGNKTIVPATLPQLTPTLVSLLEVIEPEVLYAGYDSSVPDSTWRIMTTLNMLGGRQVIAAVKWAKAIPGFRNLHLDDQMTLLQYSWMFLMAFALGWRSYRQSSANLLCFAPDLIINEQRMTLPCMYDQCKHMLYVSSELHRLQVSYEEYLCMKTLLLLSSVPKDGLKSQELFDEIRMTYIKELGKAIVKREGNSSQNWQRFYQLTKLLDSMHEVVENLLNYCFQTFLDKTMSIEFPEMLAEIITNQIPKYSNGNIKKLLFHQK
Outline: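 GR-bla HeLa cells carrying a GRE-driven beta-lactamase reporter, exposed to compounds for 18 h at 37 C. Reporter activation read as fluorescence after 2 h with LiveBLAzer B/G FRET substrate at room temperature.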

[18] = biological target: Glucocorticoid receptor (Homo sapiens) (UniProt P04150); test: qHTS assay to identify small molecule antagonists of the glucocorticoid receptor (GR) signaling pathway (AID 720692; active = well fitted inhibition curve with a large enough effect in the signal ratio in the repeat runs, not every such curve was filed as active; the % refers to the signal ratio)
Outline: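 GR-bla HeLa cells carrying a GRE-driven beta-lactamase reporter received compound after 4 h plating, then dexamethasone (5 nM final). After 18 h at 37C, the FRET substrate was loaded for 2 h at room temperature and fluorescence read.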

[19] = qHTS assay to test for compound auto fluorescence at 590 nm (red) in HepG2 cell free culture (AID 720684)
Outline: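 Steps: dispense MEM/10% FBS medium, no cells; pin compound or DMSO vehicle; read red channel, Ex/Em 540/590 nm. Output given as Rose Bengal sodium equivalents.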
% is set by controls: 0 for no effect and ±100 for the full control effect.

CC(C)COC(=O)C(C)C
inactive: Potency [1] | Potency [2] | Potency [3] | Potency [4] | Potency [5] | outcome [6] | outcome [7] | Potency [8] | outcome [9] | outcome [10] | Potency [11] | outcome [12] | outcome [13] | Potency [14] | outcome [15] | Potency [16] | Potency [17] | Potency [18]

CCN1CCCC(OC(=O)C(c2ccccc2)c2ccccc2)C1 (centres undefined)
inactive: Potency [1] | Potency [2] | Potency [3] | Potency [4] | fluorescence, relative to Rose Bengal [6] 0.0398% [at 18.6 µM] | fluorescence, % of fluorescein control [7] 0.107% [at 18.6 µM] | fluorescence, % of triamterene [8] 0.0169% [at 18.6 µM] | fluorescence, % of fluorescent control [9] -0.0352% [at 18.6 µM] | fluorescence, % of fluorescein [10] -0.0754% [at 18.6 µM] | activity change [12] 0.0002% [at 18.6 µM] | fluorescence, % of fluorescent control [13] 0.138% [at 18.6 µM] | fluorescence, % of fluorescent control [14] -0.0343% [at 18.6 µM] | fluorescence, % of fluorescein control [15] 0.088% [at 18.6 µM] | Potency [17]

CCOC(=O)Cn1c(=O)sc2cccc(Cl)c21
inactive: Potency [1] | Potency [2] | Potency [3] | Potency [4] | outcome [6] | outcome [7] | Potency [8] | outcome [9] | outcome [10] | outcome [12] | outcome [13] | outcome [19] | Potency [14] | outcome [15] | Potency [16] | Potency [17]

CCN(CC)S(=O)(=O)c1ccc(C(=O)O)cc1
inactive: Potency [1] | Potency [2] | Potency [3] | Potency [4] | outcome [6] | outcome [7] | Potency [8] | outcome [9] | outcome [10] | Potency [11] | outcome [12] | outcome [13] | outcome [19] | Potency [14] | outcome [15] | Potency [17] | Potency [18]

CCN1CCN(c2cc3c(cc2F)c(=O)c(C(=O)O)cn3C2CC2)CC1
inactive: Potency [1] | Potency [2] | Potency [3] | Potency [4] | outcome [6] | outcome [7] | Potency [8] | outcome [9] | outcome [12] | outcome [13] | Potency [14] | outcome [15] | Potency [16] | Potency [17] | Potency [18]

NC(=S)Nc1cccc2ccccc12
inactive: activation [1] 1.78% [at 8.08 µM] | activity change, negative = cytotoxicity [2] -14.4% [at 8.08 µM] | activity, negative = cytotoxicity [3] -8.88% [at 8.08 µM] | activity change, negative = cytotoxicity [4] 7.63% [at 8.08 µM] | fluorescence, relative to Rose Bengal [6] -0.163% [at 3.72 µM] | fluorescence, % of fluorescein control [7] 0.0274% [at 3.72 µM] | fluorescence, % of triamterene [8] -0.0445% [at 3.72 µM] | fluorescence, % of fluorescent control [9] -0.0728% [at 3.72 µM] | fluorescence, % of fluorescein [10] 0.198% [at 3.72 µM] | fluorescence, % of fluorescent control [11] -0.0083% [at 3.72 µM] | activity change [12] 0.0539% [at 3.72 µM] | fluorescence, % of fluorescent control [13] -0.0289% [at 3.72 µM] | fluorescence, % of Rose Bengal [19] -0.172% [at 3.72 µM] | fluorescence, % of fluorescent control [14] 0.0279% [at 3.72 µM] | fluorescence, % of fluorescein control [15] 0.006% [at 3.72 µM] | fluorescence, % of fluorescent control [16] -0.0944% [at 3.72 µM] | activation [17] -4.91% [at 6.9 µM] | activity change, negative = inhibition [18] -3.43% [at 7.04 µM]

O=C(O)c1cccc(C(=O)O)n1
inactive: Potency [1] | Potency [2] | Potency [3] | Potency [4] | Potency [5] | outcome [6] | outcome [7] | Potency [8] | outcome [9] | outcome [12] | outcome [13] | outcome [19] | Potency [14] | outcome [15] | Potency [16] | Potency [17] | Potency [18]

C=C(C)[C@@H]1CCC2=CC(=O)C[C@@H](C)[C@]2(C)C1
inactive: Potency [1] | Potency [2] | Potency [3] | Potency [4] | outcome [6] | outcome [7] | Potency [8] | outcome [9] | outcome [10] | Potency [11] | outcome [12] | outcome [13] | Potency [14] | outcome [15]
